# Only some compounds are listed: those with a hit (about 17% of all), similar ones and a draw of the others.
# ATXN2 expr inh: ATXN2 expression inhibition; HEK-293 ATXN2-luciferase reporter, luminescence, 24 h; 0.72% of 360,000 active; Potency, µM (doses to about 57 µM), for the others: at the highest dose activity change, negative = inhibition, hits mostly inhibitors; further: on the % scale 0 is the no-effect control and ±100 the full control effect; nearly all actives have a fitted effect of over 55% in size
#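 qHTS (up to 57 uM final) was run with 24 h compound exposure of reporter cells at 37 °C. Each well was multiplexed: SteadyGlo luminescence measured ATXN2-luciferase expression after a fluorogenic Gly-Phe-AFC viability readout (25 uM final).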
# TGFb SMAD3 inh: TGF-b pathway inhibition; HepG2 CAGA-GFP TGF-b/SMAD3 reporter, GFP fluorescence, 18 h; TGF-beta stimulated, 500 pg/mL final; Potency, µM (top dose mostly 46.1 µM), for the others: top-dose activity, negative = inhibition, actives largely listed as inhibitors; 1.2% of 410,000 active; AID 588855; further: on the % scale 0 is the no-effect control and ±100 the full control effect; nearly all actives have a fitted effect of over 65% in size
#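 Cell-based qHTS in HEPG2 carrying a CAGA-GFP Smad reporter; compounds added before 500 pg/mL final TGF-beta, 18 h incubation at 37 degrees C, GFP fluorescence quantified per cell by imaging cytometry.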
# HepG2 viability: kills HepG2 cells in TGF-b inhibitor counter-screen. HepG2 CAGA-GFP viability, ATP luminescence, 18 h. Potency, µM (top dose mostly 46.1 µM), for inactives: at the top dose activity change, negative = cytotoxicity, usual class: cytotoxic. 0.76% of 410,000 active
#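 CellTiter-Glo luminescence gave cytotoxicity after 18 hours at 37 degrees C. The cells were HepG2 CAGA-GFP in 1% FBS DMEM, stimulated with 500 pg/mL TGF-beta after compound addition. %Activity was normalised to no-cell wells (complete cell-killing) and DMSO (no toxicity), and curves were fitted and classified.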
# DT40 TDP1 no CPT: qHTS for Inhibitors of human tyrosyl-DNA phosphodiesterase 1 (TDP1): qHTS in cells in absence of CPT; Potency, µM (highest dose often 46.2 µM), without a hit: top-dose activity change, negative = growth inhibition, most hits filed as inhibitors; DT40 Tdp1-/- hTDP1 cells, no CPT, ATP luminescence, 48 h; 15% of 420,000 active; further: on the % scale 0 is the no-effect control and ±100 the full control effect; nearly all actives have a fitted effect of over 55% in size
#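 Growth kinetics read by CellTiter-Glo luminescence after ≥48 hr at 37 °C. Cells: DT40 Tdp1-/- stably carrying human TDP1, 400 per well, compound exposure in the absence of CPT (DMSO vehicle).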
# DT40 TDP1 CPT: growth inhibition of DT40 Tdp1-/-;hTDP1 cells with camptothecin (screen for TDP1 inhibitors); 12% of 420,000 active; AID 686979; chicken DT40 Tdp1-/-;hTDP1 cells + 20 nM CPT, ATP luminescence, 48 h; Potency, µM (titrated, usually from 46.2 µM), without a hit: at the top dose activity change, negative = growth inhibition, hits mostly inhibitors; further: on the % scale 0 is the no-effect control and ±100 the full control effect; nearly all actives have a fitted effect of over 55% in size
#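 Chicken DT40 Tdp1-/- cells complemented with human TDP1, 400 cells/well, exposed to compounds plus 20 nM camptothecin for at least 48 h at 37 C; viability read as ATP content by CellTiter-Glo luminescence.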
# S2 tox: cell viability loss in ATXN counter-screen | S2 cells (HEK-293 line with an ATXN2-luciferase reporter) viability, CellTiter-Fluor protease fluorescence, 24 h | 0.49% of 400,000 active | Potency, µM (highest dose often 56.7 µM), actives largely listed as cytotoxic | AID 651635; further: nearly all actives have a fitted effect of over 40% in size
# Numbers without * were called inactive; i = inactive; ? = inconclusive; nt = not tested or not shown; [ ] = remark or other dose. The call rests on the fitted dose curve; in most records, active means well fitted curve in the direction sought with a large enough effect; inconclusive means small, poorly fitted or top-dose-only effect, or another doubt; inactive means no such curve, though single readings can be large; an effect the other way counts as inactive or inconclusive. Potency means the concentration at half of the fitted maximal effect.
SMILES,ATXN2 expr inh,TGFb SMAD3 inh,HepG2 viability,DT40 TDP1 no CPT,DT40 TDP1 CPT,S2 tox
CC1CCCCC1NC(=O)COC(=O)c1c2c(nc3ccccc13)/C(=C/c1ccco1)CC2 (centres undefined),11.4%,-12.8%,1.4%,14.6µM*,16.4µM*,nt
CC1=C(C(=O)N(C(C)C)C(C)C)CC(CC(=O)NC2CCCC2)C(=O)N1Cc1ccc(C(C)(C)C)cc1 (centres undefined),?,?,-71.5%,23.1µM*,20.6µM*,?
O=[N+]([O-])c1ccc(N=NN(CCO)CCO)cc1,nt,11.0%,-39.8%,-8.1%,-14.4%,i
CC(NCCN(C)C)C1CCC2C3CCc4cc(O)ccc4C3CCC12C (centres undefined),0.0%,?,-79.2%,1.64µM*,?,?
OCCN1CCN(c2ncnc3sc(-c4ccccc4)cc23)CC1,-13.8%,-3.6%,-4.0%,14.6µM*,?,i
Cc1nc(NC(=O)C(C)(C)C)sc1-c1nc(N)sc1-n1cc(-c2ccccc2)nn1,4.8%,nt,nt,-23.0%,-1.0%,i
Cc1cccc(N2C(=O)C3CCCN3C2=S)c1 (centres undefined),-0.2%,-4.0%,2.2%,30.0%,-18.9%,i
O=C(CNc1cccc2ccccc12)N/N=C/C(Br)=C/c1ccccc1,-34.0%,-17.1%,-31.3%,10µM*,11.6µM*,i
Cc1cc(=O)n(CC(=O)N2CCN(c3ccc(F)cc3)CC2)c2c1c(C)nn2C,?,7.08µM*,-31.8%,20.6µM*,18.4µM*,?
Cc1cc(C)n(-c2nc(N(c3ccccc3)c3ccccc3)nc(-n3nc(C)cc3C)n2)n1,10µM*,?,4.8%,13µM*,18.4µM*,8.91µM*
Cc1ccc(C(=O)Nc2nc(-c3ccco3)c(-c3ccco3)s2)o1,8.7%,-6.8%,-7.2%,20.6µM*,8.2µM*,i
CCOC(=O)c1c(C)[nH]c(C)c1C(=O)CSc1nc2ccccc2c(=O)n1-c1ccc(Cl)cc1,?,?,-22.2%,18.4µM*,16.4µM*,?
[O-]/[N+](=C\c1ccncc1)c1ccccc1,20.0%,-1.5%,4.9%,?,20.6µM*,i
CCCCSC(=S)NC1CCS(=O)(=O)C1 (centres undefined),-12.9%,-1.9%,-47.7%,11.6µM*,9.2µM*,i
CCOc1ccc(NC(=O)CCS(=O)(=O)c2ccc(C)cc2)cc1,7.7%,-2.1%,-5.1%,?,-15.5%,i
CCOc1ccc(C(=O)c2cn(CC(=O)Nc3ccc(F)cc3)c3cc4c(cc3c2=O)OCO4)cc1,5.8%,-15.6%,6.8%,?,?,i
Cc1nc2sc(C(N)=O)c(N)c2c(C)c1CC(=O)c1ccccc1,57.5%[11.3 µM],-8.7%,-19.1%,?,?,i
Cc1ccc(C(=O)NCCc2ccc(S(N)(=O)=O)cc2)cc1-n1cnc2cccnc21,nt,3.2%,0.7%,-19.6%,-22.7%,nt
C=CCN(Cc1cccs1)C(=O)COc1ccc2c(c1)OCO2,22.5%,7.2%,-20.0%,?,-29.2%,i
COC(=O)C(C(C)=O)C1=C/C(=N\S(=O)(=O)c2ccc(C)cc2)c2ccccc2C1=O (centres undefined),?,2.9%,-7.2%,10µM*,3.55µM*,?
Cc1ccc2nc(-c3cccc(NC(=O)c4ccco4)c3)[nH]c2c1,47.1%,-9.6%,-42.5%,-23.4%,?,i
O=C(CCn1cnc(-c2ccccc2)c1-c1ccccc1)N/N=C/c1ccccc1O,?,?,-43.0%,4.61µM*,5.17µM*,?
CCCN(C(=O)CCl)C1=CCCCC1,8.44µM*,-1.2%,-17.9%,13µM*,18.4µM*,nt
Nn1cnnc1N/N=C/c1cccc(Cl)c1Cl,-19.0%,?,i,-25.1%,-11.7%,i
CC(C)(C)c1cnnn1-c1ccc(/C=N/Nc2ccc([N+](=O)[O-])cc2)cc1,-26.4%,-33.2%,-22.4%,13µM*,18.4µM*,i
SMILES,ATXN2 expr inh,TGFb SMAD3 inh,HepG2 viability,DT40 TDP1 no CPT,DT40 TDP1 CPT,S2 tox
CCOc1nc(Nc2cc(Cl)ccc2OC)nc(OCC)n1,7.8%,6.7%,-3.7%,?,20.6µM*,i
Cc1cccc(C(O)c2ncc(-c3cccc(C(F)(F)F)c3)[nH]2)c1C (centres undefined),0.2%,?,-37.6%,?,?,i
COc1ccc(CCNC(=O)CN(c2cc(OC)ccc2OC)S(=O)(=O)c2ccccc2)cc1,0.8%,-14.0%,7.5%,?,?,i
O=C(NCc1cccs1)C(=O)NCC(c1ccco1)N1CCN(c2ccc(F)cc2)CC1 (centres undefined),-24.5%,-28.0%,-8.3%,23.1µM*,?,i
CN(C)CCCN(C(=O)COc1ccccc1)c1nc2cc3c(cc2s1)OCCO3,nt,?,-41.3%,-29.9%,-7.2%,i
COc1ccc(C2=NOC(C(=O)NCc3ccc(F)cc3)C2)cc1 (centres undefined),-13.5%,-4.6%,-11.2%,2.31µM*,2.31µM*,?
CCOC(=O)C1=C(COC(=O)/C=C/c2cccc([N+](=O)[O-])c2)NC(=O)NC1C (centres undefined),1.6%,-5.1%,-7.4%,-12.3%,-11.5%,i
Cc1ccc(CNC(=O)c2ccc(Cn3c(=O)c4ccccc4n(CC(=O)Nc4ccc(C)cc4)c3=O)cc2)cc1,11.6%,-1.2%,-14.1%,-23.0%,-26.1%,i
Cc1ccc(CNC(=O)c2cc3ccccc3oc2=O)cc1,nt,-5.6%,5.7%,-26.9%,-3.2%,i
CC(C)Oc1ccc(C(=O)N(Cc2ccc(N(C)C)cc2)Cc2ccco2)cc1,nt,nt,-33.4%,13µM*,?,nt
CSc1ccccc1NC(=O)Nc1ccccc1,19.0%,-23.1%,-31.8%,-17.1%,-28.9%,i
CCN1/C(=C/c2cc[n+](CCCS(=O)(=O)[O-])c3ccccc23)Sc2ccccc21,nt,28.9%,-2.7%,-0.4%,23.9%,i
COC(=O)[C@@]12C[C@@H](CC(=O)NCCC(C)C)C(=O)N(CCc3ccc(OC)c(OC)c3)C1=CCC(C)(C)C2,nt,nt,nt,20.6µM*,?,nt
CN(C)S(=O)(=O)c1ccc(N2CCCC2)c(C(=O)N2CCN(S(=O)(=O)c3ccc(F)c(F)c3)CC2)c1,10.5%,-8.4%,-9.2%,-19.0%,-29.4%,i
CCn1nc(C)c(NC(=O)/C=C/c2cnn(C)c2C)c1C,1.0%,-2.0%,3.6%,7.0%,-0.5%,i

# From PubChem
